For one molecule, egg-laying rate results are on record in the supplement of paper PMC9402605.

± gives the standard deviation of the averaged measurements.

The subject of this assay is Caenorhabditis elegans N2. Put plainly: egg-laying rate relative to DMSO control (serotonin + nicotine background) (fraction of control); higher = more egg-laying. Particulars: background: 12.3 mM serotonin + 7.7 mM nicotine; 60 µM; 1 h. The protocol:
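About 20 young-adult wild-type C. elegans (N2) per well in 96-well plates were exposed to 60 uM compound for 1 h at room temperature, either in M9 buffer (to find stimulators) or in 12.3 mM serotonin + 7.7 mM nicotine (NS, to find inhibitors). Eggs per worm per hour were counted by automated imaging and normalised to the mean of proximal DMSO control wells. Values average the primary screen and two retests of the worm-active (wactive) Egl modulators.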
Regarding `CCOc1ccc(/C=C/[N+](=O)[O-])cc1` [wact-385], the egg-laying rate stood at 0.313 ± 0.11.
